Data published in ChEMBL document CHEMBL1961873, “Compounds: GSK PKIS; Assays: Nanosyn kinase panel” (2012).

Tests used:
[1] = biological target: T1, Serine/threonine-protein kinase D2 (Homo sapiens) (UniProt Q9BZL6); conditions: at 1 µM;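 note: mean value of PRKD2 inhibition, from the GSK PKIS screening panel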
T1 sequence (whole entry): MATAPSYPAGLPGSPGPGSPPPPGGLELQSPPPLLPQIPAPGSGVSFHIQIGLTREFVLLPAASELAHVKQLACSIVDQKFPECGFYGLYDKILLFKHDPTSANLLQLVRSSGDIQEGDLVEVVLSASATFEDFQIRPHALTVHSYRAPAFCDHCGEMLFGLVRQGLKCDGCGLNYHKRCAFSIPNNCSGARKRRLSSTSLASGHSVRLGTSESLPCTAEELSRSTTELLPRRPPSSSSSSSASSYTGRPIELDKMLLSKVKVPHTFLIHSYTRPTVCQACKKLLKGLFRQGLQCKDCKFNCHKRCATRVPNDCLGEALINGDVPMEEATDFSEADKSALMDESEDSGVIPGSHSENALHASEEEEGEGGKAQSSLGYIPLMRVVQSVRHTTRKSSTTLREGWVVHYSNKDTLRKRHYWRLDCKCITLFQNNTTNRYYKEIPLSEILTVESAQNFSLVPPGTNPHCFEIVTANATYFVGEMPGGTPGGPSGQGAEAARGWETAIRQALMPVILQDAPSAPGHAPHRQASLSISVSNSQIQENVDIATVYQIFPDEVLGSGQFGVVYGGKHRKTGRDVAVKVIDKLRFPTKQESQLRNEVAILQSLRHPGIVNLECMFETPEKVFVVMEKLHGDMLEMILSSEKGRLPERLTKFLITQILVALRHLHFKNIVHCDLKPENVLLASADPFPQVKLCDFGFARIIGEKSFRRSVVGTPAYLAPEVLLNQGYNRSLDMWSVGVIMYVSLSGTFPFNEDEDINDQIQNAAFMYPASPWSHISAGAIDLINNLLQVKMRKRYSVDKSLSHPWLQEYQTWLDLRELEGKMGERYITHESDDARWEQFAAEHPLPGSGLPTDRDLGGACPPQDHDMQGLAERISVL

[2] = biological target: T2, Serine/threonine-protein kinase D3 (Homo sapiens) (UniProt O94806); conditions: at 0.1 µM
T2 sequence (whole entry): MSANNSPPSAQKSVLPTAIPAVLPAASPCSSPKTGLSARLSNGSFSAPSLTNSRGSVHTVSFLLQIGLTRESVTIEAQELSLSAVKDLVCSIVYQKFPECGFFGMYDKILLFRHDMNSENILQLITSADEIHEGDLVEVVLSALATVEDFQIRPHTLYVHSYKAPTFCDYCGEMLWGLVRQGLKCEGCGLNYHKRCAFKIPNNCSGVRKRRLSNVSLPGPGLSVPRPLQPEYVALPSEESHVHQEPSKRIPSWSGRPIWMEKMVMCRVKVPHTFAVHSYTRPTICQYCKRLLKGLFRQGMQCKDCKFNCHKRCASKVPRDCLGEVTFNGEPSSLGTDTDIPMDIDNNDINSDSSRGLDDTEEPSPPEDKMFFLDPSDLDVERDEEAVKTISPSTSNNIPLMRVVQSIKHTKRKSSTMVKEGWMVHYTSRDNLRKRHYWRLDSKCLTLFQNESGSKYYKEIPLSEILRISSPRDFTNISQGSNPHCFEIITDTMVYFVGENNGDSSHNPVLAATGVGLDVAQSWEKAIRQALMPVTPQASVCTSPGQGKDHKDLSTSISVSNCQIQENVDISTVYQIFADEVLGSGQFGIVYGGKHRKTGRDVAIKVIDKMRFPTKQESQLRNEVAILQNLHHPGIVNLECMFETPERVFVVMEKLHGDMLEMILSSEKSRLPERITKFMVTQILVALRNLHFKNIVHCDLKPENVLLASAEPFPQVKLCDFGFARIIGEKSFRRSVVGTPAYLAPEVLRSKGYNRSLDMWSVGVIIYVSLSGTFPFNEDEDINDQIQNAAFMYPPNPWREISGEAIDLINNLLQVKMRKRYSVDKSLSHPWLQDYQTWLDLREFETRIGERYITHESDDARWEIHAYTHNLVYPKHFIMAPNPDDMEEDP

[3] = biological target: T2, Serine/threonine-protein kinase D3 (Homo sapiens); conditions: at 1 µM
[4] = biological target: T3, cGMP-dependent protein kinase 1 (Homo sapiens) (UniProt Q13976); conditions: at 0.1 µM
T3 sequence (whole entry): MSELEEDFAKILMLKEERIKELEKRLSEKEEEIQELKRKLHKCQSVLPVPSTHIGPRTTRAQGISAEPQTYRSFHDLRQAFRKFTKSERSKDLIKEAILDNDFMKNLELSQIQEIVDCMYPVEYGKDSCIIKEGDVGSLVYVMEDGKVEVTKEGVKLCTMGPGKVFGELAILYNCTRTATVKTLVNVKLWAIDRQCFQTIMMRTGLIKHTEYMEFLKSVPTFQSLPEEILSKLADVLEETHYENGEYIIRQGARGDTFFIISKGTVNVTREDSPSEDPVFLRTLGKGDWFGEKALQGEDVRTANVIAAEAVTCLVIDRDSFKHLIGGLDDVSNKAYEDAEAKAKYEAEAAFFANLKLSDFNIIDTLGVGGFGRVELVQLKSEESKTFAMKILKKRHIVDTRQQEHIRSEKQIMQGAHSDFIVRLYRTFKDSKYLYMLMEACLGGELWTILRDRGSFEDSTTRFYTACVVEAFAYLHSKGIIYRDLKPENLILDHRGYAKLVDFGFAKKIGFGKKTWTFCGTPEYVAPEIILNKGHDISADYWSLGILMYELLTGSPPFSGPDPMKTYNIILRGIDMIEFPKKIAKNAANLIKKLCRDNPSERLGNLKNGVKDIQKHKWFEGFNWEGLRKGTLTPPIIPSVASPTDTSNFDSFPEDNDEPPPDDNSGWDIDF

[5] = biological target: T3, cGMP-dependent protein kinase 1 (Homo sapiens); conditions: at 1 µM
[6] = biological target: T4, cGMP-dependent protein kinase 2 (Homo sapiens) (UniProt Q13237); conditions: at 0.1 µM
T4 sequence (whole entry): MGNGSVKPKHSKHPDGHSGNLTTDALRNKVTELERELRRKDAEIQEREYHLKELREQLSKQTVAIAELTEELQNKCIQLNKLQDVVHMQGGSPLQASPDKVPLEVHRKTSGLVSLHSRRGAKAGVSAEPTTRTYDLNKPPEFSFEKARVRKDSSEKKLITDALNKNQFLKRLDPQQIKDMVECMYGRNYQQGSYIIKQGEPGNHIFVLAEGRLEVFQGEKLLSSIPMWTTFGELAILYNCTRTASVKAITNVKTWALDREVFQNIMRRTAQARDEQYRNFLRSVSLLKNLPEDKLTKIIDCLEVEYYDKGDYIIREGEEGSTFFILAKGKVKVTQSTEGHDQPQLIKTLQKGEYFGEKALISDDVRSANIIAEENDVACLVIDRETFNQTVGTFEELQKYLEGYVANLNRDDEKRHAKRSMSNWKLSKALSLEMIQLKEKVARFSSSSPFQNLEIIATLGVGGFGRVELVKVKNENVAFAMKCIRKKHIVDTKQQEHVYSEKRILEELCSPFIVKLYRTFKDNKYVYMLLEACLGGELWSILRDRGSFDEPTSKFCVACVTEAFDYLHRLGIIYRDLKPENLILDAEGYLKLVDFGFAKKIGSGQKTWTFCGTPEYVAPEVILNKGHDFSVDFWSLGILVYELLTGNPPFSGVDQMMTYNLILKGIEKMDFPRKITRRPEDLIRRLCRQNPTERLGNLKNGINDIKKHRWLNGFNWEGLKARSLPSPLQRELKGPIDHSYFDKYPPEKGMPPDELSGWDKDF

[7] = biological target: T4, cGMP-dependent protein kinase 2 (Homo sapiens); conditions: at 1 µM
[8] = biological target: T5, cAMP-dependent protein kinase catalytic subunit PRKX (Homo sapiens) (UniProt P51817); conditions: at 0.1 µM
T5 sequence (whole entry): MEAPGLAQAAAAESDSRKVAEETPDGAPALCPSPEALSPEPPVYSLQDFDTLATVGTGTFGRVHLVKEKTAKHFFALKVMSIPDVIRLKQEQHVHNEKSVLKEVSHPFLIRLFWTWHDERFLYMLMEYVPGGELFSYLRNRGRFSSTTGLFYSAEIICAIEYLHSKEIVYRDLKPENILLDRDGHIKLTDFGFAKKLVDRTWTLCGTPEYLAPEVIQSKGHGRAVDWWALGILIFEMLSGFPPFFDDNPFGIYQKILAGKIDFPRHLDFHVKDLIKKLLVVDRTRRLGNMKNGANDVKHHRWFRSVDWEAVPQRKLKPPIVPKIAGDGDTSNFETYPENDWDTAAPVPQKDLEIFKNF

[9] = biological target: T5, cAMP-dependent protein kinase catalytic subunit PRKX (Homo sapiens); conditions: at 1 µM
[10] = biological target: Rho-associated protein kinase 1 (Homo sapiens) (UniProt Q13464); conditions: at 0.1 µM
[11] = biological target: Rho-associated protein kinase 1 (Homo sapiens) (UniProt Q13464); conditions: at 1 µM
[12] = biological target: Rho-associated protein kinase 2 (Homo sapiens) (UniProt O75116); conditions: at 0.1 µM
[13] = biological target: Rho-associated protein kinase 2 (Homo sapiens) (UniProt O75116); conditions: at 1 µM
[14] = biological target: Ribosomal protein S6 kinase alpha-1 (Homo sapiens) (UniProt Q15418); conditions: at 0.1 µM
[15] = biological target: Ribosomal protein S6 kinase alpha-1 (Homo sapiens) (UniProt Q15418); conditions: at 1 µM
[16] = biological target: Ribosomal protein S6 kinase alpha-3 (Homo sapiens) (UniProt P51812); conditions: at 0.1 µM
[17] = biological target: Ribosomal protein S6 kinase alpha-3 (Homo sapiens) (UniProt P51812); conditions: at 1 µM
[18] = biological target: Ribosomal protein S6 kinase alpha-2 (Homo sapiens) (UniProt Q15349); conditions: at 0.1 µM
[19] = biological target: Ribosomal protein S6 kinase alpha-2 (Homo sapiens) (UniProt Q15349); conditions: at 1 µM
[20] = biological target: Ribosomal protein S6 kinase alpha-6 (Homo sapiens) (UniProt Q9UK32); conditions: at 0.1 µM;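 note: reported value is the mean inhibition of RSK4, from the GSK PKIS kinase inhibitor screen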
Sequence of Ribosomal protein S6 kinase alpha-6 (Homo sapiens) (Q9UK32 whole entry): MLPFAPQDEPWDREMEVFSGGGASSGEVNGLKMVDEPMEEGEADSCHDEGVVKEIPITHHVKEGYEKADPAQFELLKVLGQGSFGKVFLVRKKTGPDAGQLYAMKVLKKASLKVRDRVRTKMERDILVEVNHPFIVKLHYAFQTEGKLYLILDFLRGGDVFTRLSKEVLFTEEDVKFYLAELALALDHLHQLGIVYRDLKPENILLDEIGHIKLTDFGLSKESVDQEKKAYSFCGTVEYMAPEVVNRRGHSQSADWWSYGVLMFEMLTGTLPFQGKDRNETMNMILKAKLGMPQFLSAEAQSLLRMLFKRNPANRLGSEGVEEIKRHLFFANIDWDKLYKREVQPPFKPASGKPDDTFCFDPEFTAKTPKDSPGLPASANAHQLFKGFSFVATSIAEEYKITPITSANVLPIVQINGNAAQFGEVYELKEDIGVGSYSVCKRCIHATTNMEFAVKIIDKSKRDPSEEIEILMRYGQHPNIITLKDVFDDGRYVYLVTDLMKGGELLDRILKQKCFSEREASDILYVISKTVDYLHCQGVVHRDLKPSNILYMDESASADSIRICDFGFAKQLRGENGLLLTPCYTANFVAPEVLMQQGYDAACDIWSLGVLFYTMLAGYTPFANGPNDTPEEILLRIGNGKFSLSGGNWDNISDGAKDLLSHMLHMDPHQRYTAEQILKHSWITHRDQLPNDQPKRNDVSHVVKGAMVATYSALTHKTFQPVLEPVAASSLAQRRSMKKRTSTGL

Sequence of Rho-associated protein kinase 2 (Homo sapiens) (O75116 whole entry, looked up): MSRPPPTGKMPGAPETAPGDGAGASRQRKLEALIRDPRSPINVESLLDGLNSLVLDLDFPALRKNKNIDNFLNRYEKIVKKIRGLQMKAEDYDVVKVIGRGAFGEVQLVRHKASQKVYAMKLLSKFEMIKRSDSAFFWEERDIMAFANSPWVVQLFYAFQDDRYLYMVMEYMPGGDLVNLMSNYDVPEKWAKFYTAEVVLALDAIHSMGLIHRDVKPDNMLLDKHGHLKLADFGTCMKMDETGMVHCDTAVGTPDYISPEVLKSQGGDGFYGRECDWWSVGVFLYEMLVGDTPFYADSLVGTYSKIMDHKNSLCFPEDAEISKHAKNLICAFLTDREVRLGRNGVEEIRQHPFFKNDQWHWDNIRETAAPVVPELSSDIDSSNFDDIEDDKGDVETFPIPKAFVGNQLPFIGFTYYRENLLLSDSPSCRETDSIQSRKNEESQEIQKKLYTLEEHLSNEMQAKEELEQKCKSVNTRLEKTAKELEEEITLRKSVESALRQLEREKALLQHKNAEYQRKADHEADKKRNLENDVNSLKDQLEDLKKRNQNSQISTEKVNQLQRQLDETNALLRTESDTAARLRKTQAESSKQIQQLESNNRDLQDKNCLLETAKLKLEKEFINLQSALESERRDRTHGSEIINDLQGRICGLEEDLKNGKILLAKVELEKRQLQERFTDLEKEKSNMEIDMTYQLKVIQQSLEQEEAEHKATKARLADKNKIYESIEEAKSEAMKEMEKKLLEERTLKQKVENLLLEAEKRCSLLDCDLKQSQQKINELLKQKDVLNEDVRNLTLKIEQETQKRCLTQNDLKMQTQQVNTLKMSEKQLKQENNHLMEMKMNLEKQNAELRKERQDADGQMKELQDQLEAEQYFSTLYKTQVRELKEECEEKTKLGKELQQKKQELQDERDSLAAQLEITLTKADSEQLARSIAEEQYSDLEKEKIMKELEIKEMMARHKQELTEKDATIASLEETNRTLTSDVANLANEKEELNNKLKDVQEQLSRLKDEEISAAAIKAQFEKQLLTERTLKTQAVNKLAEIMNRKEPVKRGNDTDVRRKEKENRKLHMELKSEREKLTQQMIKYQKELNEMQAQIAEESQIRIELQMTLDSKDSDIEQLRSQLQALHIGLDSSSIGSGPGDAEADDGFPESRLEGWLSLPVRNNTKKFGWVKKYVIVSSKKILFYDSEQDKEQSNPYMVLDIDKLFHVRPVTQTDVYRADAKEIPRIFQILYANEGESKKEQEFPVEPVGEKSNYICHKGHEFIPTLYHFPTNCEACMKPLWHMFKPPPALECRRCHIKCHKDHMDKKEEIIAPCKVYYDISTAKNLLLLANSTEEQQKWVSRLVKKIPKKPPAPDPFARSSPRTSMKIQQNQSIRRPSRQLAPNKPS
Sequence of Ribosomal protein S6 kinase alpha-1 (Homo sapiens) (Q15418 whole entry): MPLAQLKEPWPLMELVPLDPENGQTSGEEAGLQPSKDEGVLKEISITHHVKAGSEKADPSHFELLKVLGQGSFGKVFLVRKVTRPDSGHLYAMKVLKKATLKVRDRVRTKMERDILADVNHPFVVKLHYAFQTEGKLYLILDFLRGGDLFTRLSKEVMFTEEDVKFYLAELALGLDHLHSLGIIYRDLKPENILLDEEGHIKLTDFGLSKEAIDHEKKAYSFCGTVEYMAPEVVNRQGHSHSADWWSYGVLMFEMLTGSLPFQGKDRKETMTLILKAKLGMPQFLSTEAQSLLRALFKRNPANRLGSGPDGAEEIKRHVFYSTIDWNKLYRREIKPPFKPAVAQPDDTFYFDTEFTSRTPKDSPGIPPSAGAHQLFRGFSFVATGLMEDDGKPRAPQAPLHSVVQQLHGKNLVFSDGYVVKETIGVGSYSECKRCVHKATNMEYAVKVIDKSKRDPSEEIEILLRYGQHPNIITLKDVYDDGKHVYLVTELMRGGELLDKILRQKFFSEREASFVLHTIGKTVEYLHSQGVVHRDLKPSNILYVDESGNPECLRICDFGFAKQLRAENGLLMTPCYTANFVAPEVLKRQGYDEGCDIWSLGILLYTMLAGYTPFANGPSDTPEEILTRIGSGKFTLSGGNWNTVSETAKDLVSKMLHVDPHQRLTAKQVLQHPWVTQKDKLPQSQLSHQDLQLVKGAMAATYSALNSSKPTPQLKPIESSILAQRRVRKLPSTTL
Sequence of Ribosomal protein S6 kinase alpha-2 (Homo sapiens) (Q15349 whole entry): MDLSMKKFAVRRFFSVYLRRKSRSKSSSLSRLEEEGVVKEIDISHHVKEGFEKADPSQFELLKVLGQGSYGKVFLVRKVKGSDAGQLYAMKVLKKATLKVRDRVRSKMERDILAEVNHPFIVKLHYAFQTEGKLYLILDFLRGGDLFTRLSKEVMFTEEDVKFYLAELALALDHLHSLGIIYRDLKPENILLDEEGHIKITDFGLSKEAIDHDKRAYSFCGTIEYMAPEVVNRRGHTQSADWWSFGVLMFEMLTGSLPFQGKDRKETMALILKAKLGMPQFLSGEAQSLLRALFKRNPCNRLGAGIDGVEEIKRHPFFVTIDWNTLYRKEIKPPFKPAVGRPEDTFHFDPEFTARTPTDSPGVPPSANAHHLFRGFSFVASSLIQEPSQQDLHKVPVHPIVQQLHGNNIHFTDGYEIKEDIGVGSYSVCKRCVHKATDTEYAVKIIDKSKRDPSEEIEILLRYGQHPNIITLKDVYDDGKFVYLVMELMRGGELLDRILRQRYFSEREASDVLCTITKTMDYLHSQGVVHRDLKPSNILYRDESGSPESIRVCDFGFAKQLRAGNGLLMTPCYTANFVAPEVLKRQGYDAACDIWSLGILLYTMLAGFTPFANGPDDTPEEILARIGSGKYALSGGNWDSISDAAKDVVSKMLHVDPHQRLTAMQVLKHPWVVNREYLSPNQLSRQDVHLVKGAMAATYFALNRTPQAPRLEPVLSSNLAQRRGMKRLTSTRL
Sequence of Ribosomal protein S6 kinase alpha-3 (Homo sapiens) (P51812 whole entry): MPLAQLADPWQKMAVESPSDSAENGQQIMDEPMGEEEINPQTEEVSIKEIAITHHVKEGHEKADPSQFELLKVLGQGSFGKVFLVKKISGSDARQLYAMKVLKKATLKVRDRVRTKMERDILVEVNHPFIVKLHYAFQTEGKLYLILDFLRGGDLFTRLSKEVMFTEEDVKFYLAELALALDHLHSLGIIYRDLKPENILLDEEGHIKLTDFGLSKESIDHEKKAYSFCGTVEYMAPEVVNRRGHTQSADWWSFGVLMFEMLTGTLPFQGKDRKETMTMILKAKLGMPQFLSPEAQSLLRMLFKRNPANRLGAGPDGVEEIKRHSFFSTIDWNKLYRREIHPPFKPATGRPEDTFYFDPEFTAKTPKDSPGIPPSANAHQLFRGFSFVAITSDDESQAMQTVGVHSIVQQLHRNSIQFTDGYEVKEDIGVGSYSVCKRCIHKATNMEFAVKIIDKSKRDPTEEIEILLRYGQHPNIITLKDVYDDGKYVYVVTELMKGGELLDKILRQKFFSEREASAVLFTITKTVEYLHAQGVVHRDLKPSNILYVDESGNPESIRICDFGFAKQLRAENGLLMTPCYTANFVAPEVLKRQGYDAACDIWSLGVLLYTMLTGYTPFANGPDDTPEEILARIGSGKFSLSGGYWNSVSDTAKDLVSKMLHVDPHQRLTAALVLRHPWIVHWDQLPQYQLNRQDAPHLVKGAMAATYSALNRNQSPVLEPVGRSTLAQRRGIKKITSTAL

SMILES	inhibition [1] [%]	inhibition [2] [%]	inhibition [3] [%]	inhibition [4] [%]	inhibition [5] [%]	inhibition [6] [%]	inhibition [7] [%]	inhibition [8] [%]	inhibition [9] [%]	inhibition [10] [%]	inhibition [11] [%]	inhibition [12] [%]	inhibition [13] [%]	inhibition [14] [%]	inhibition [15] [%]	inhibition [16] [%]	inhibition [17] [%]	inhibition [18] [%]	inhibition [19] [%]	inhibition [20] [%]
CC(C)c1ccc2c(c1)NC(=O)/C2=N/Nc1ccc(S(N)(=O)=O)cc1	-0.41	-0.27	-0.32	-1.53	1.06	-0.39	-0.18	0.2	-0.32	-1.01	-1.28	-1.58	-0.82	0.52	0.63	-0.56	2.05	1	2.15	-0.83
COc1cc2ncnc(Nc3ccc4c(cnn4Cc4ccccc4)c3)c2cc1OC	3	2.69	4.17	1.58	1.78	1.02	0.7	1.5	1.55	2.33	6.38	2.52	7.05	0.76	2.15	0.6	2.23	2.97	3.65	1.46
CN1CCN(C(=O)c2ccc(NC(=O)Nc3ccc(N(C)c4ccnc(Nc5ccc(CS(C)(=O)=O)cc5)n4)cc3)cc2)CC1	3.43	1.06	3.69	1.76	3.23	1.26	1.71	1.71	0.77	2.82	18.7	11.3	52	0.85	2.5	0.47	2.98	2.14	4.07	2.06
N#Cc1c(NC(=O)c2ccccc2F)sc2c1CCCC2	1.58	-2.11	-0.58	-2.04	-0.46	-1.17	-0.91	-0.74	-0.83	-0.67	0.92	-0.61	0.55	0.59	1.03	0.77	2.33	-0.49	0.67	-0.24
c1ccc(Nc2ncc(-c3ccccc3)o2)cc1	8.41	4.57	8.93	5.37	6.06	3.62	5.4	2.38	3.33	1.88	2.73	4.11	2.92	2.02	2.37	0.46	0.02	3.77	3.41	2.12
COc1cc2ncnc(Nc3ccc(C)c(O)c3)c2cc1OC	10.5	5.98	8.58	3.2	3.61	2.18	3.65	2.05	2.06	0.48	0.99	3.05	3.9	1.8	6.05	1.52	3.02	3.28	3.51	2.48
